CCHF vOTU inh-1: blocks the CCHF virus ovarian tumor domain protease; CCHFV vOTU protease, Pep-AMC fluorescence; inhibition, % at 11.5 µM; 370,000 compounds, 0.55% hits
RecA splice inh: Mtb RecA intein splicing inhibition | P9WHJ3 | cell-free RecA intein splicing, fluorescence | inhibition, % (concentration not given with the values) | 290,000 compounds, 0.75% hits | AID 2221; in the data active = inhibition above about 30%
Y pestis TopoI: blocks Yersinia pestis topoisomerase I activity; Y. pestis Topo-I cleavage product accumulation, plate reader; activity, % at 10 µM; 360,000 compounds, 0.064% hits; in the data active = activity above about 50%, passing the limit was not always enough
Mtb BioA inh: blocks M. tuberculosis BioA enzyme activity | 360,000 compounds, 0.096% hits | purified M. tuberculosis BioA enzyme, plate reader | inhibition, % at 9.99 µM | AID 602481; in the data active = inhibition above about 40%
BJeLR lethal: kills HRASV12-expressing BJeLR cells | BJeLR (HRASV12) viability, CellTiter-Glo ATP luminescence, 48 h | inhibition, % (test concentration not listed) | 300,000 compounds, 0.17% hits; in the data active = inhibition above about 50%
Mtb betalactam: beta-lactam sensitization of Mtb H37Rv; 330,000 compounds, 0.27% hits; inhibition, % at 25 µM; AID 434955; M. tuberculosis H37Rv growth with meropenem, percent inhibition; call rule not given here;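 note: growth measured after seven days incubation then overnight dye step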
CCHF vOTU inh-2: confirmation of CCHF virus vOTU protease inhibitors | 1,900 compounds, 17% hits | inhibition, % at 11.5 µM | shares compounds with CCHF vOTU inh-1 | Recombinant CCHFV vOTU, Pep-AMC fluorescence
Numbers stand for hits; i = inactive; nt = not tested or not shown. Shown are actives, neighbours in structure and some others; about 1.1% of the full set was active somewhere. Cut-off read from the data, not from the text of the source, unless noted: active = inhibition above about 30%; inactive = the rest.

SMILES	CCHF vOTU inh-1	RecA splice inh	Y pestis TopoI	Mtb BioA inh	BJeLR lethal	Mtb betalactam	CCHF vOTU inh-2
COc1ccc2nc(NC(=O)CCN3C(=S)NC(C)(C)CC3C)sc2c1 (stereo unspecified)	36	i	i	nt	i	i	i
C[C@@H]1CN([C@@H](C)CO)C(=O)c2cc(NC(=O)NC3CCCCC3)ccc2O[C@@H](C)CCCCO[C@H]1CN(C)S(=O)(=O)c1cccs1	nt	nt	nt	i	nt	nt	nt
CC(=O)Nc1nc(-c2ccc3ccccc3c2)cs1	i	i	i	i	i	i	nt
COc1cc(C2C(C#N)=C(N)OC3=C2C(=O)CCC3)ccc1OC(=O)N1CCOCC1 (stereo unspecified)	i	i	i	i	i	i	nt
O=C(COc1ccc(Br)cc1)Nc1ccccc1N1CCCC1	i	i	i	nt	i	i	nt
COc1ccc(S(=O)(=O)N(C)C[C@@H]2Oc3cc(C#CC4CCCCC4)ccc3S(=O)(=O)N([C@@H](C)CO)C[C@@H]2C)cc1	32	nt	i	i	nt	nt	i
COC(=O)[C@]12CCCCC=C1N(Cc1ccc(Cl)cc1Cl)C(=O)[C@H](CC(=O)NCCCCc1ccccc1)C2	33	nt	nt	nt	nt	nt	i
CC1OC2CC(=O)OC2C2=C1C(=O)c1c(O)cccc1C2=O (stereo unspecified)	98	nt	i	i	nt	nt	91
CN1/C(=C\C=C2C(=O)NC(=O)NC2=O)C(C)(C)c2ccccc21	36	i	i	nt	i	i	37
NC(=S)Nc1cccc2cccnc12	i	i	i	i	i	i	nt
O=C(C[C@H]1C=C[C@H](NC(=O)C2CCOCC2)[C@H](CO)O1)NCC1CCCCC1	nt	nt	nt	i	nt	nt	nt
CN1N=C(C(F)(F)F)CC1=O	i	i	i	nt	i	i	nt
CCCCCCCCN1C(=O)[C@@H](CC(=O)NCCCOCCCC)C[C@@]2(C(=O)OC)C1=C[C@H](C(C)C)O[C@@H]2C1CC1	35	nt	nt	nt	nt	nt	37
O=C(COc1cc2oc(=O)c3c(c2cc1Cl)CCC3)Nc1cccnc1	i	i	i	i	i	i	nt
O=c1[nH]c(=S)[nH]c2c1C(c1cccc(C(F)(F)F)c1)OC(CCc1ccccc1)C2 (stereo unspecified)	42	nt	nt	nt	nt	nt	i
C=Cc1cnc([N+](=O)[O-])n1C	30	nt	i	i	nt	nt	i
C#CCNC(=O)C[C@H]1C[C@@]2(C(=O)OC)C(=C[C@H](C(C)C)O[C@@H]2C2CC2)N(CCCCCCCC)C1=O	39	nt	nt	nt	nt	nt	i
Nc1c(Sc2ccccc2)c(=O)[nH]c(=O)n1Cc1ccccc1	i	i	i	i	i	i	nt
COc1cc(/C=C/C(=O)c2ccc(NS(=O)(=O)c3ccc(C)cc3)cc2)cc(OC)c1O	i	i	i	nt	i	i	nt
COc1cc(/C=N/NC(=O)[C@H](Cc2c[nH]c3ccccc23)NC(=O)OCC(C)C)cc([N+](=O)[O-])c1O	36	i	i	nt	i	i	i
CCn1c(=O)c(C(=O)NCCN2CCCCC2)c(O)c2ccccc21	34	nt	i	i	i	i	i
COC(=O)C1=C(C)N(Cc2cccc(C(F)(F)F)c2)C(=NCc2ccc(OC)cc2)NC1c1cccc(F)c1 (stereo unspecified)	35	nt	nt	nt	nt	nt	i
Cc1cc2cc(C(c3nnnn3Cc3ccco3)N3CCc4ccccc4C3)c(=O)[nH]c2cc1C (stereo unspecified)	61	i	i	nt	i	i	i
COc1cccc(C2NC(c3cccc(OC)c3O)C(C)C(=O)C2C)c1O (stereo unspecified)	i	i	i	i	i	i	nt
Cc1c(C=O)c(Cl)n(C)c(=O)c1C#N	68	i	i	nt	i	i	110
SMILES	CCHF vOTU inh-1	RecA splice inh	Y pestis TopoI	Mtb BioA inh	BJeLR lethal	Mtb betalactam	CCHF vOTU inh-2
C[C@@H]1CN([C@@H](C)CO)C(=O)c2cc(NC(=O)c3ccccc3)ccc2O[C@@H](C)CCCCO[C@H]1CN(C)C(=O)NC1CCCCC1	nt	nt	nt	i	nt	nt	nt
O[C@@H](c1cc(C(F)(F)F)nc2c(C(F)(F)F)cccc12)[C@H]1CCCCN1	i	i	i	i	i	i	nt
CC(=O)N1CCn2c3c(c(=O)c4cc(C)ccc42)CCC31 (stereo unspecified)	101	nt	i	i	i	i	i
CC1(C(=O)Nc2cccc(OC(F)(F)F)c2)Cc2c(-c3cccc(C(F)(F)F)c3)ccnc2O1 (stereo unspecified)	40	nt	i	i	nt	nt	i
N#CCCN(CCC#N)C(=O)c1ccc(Cl)cc1	36	i	i	i	i	i	i
CCC(=O)N(C)C[C@H]1Oc2ncc(-c3ccccc3C)cc2C(=O)N([C@@H](C)CO)C[C@@H]1C	nt	nt	nt	i	nt	nt	nt
CN1C(=O)c2cc(NC(=O)C3CCOCC3)ccc2OC[C@H]2O[C@H](CC(=O)NC3CCCC3)CC[C@@H]21	nt	nt	nt	i	nt	nt	nt

Source: PubChem BioAssay
